These results are taken from PubChem BioAssay AID2763 (National Center for Advancing Translational Sciences (NCATS), 2010).

Inconclusive results are not listed. Where a call stands in place of a potency, no number is given. Active and inactive are the calls of the source. The call rests on the fitted dose curve; in most records, active means well fitted inhibition curve with a large enough effect; inconclusive means small, poorly fitted or top-dose-only effect, or effect the other way; inactive means no such curve, though single readings can be large or run the other way.
Potency means the concentration at half of the fitted maximal effect.

The assay in a line: Concentration response confirmation VP16 counterscreen for inhibitors of ROR gamma transcriptional activity. Further: nearly all actives have a fitted effect of over 70% in size. Conditions: Drosophila S2 Gal4-VP16 UAS-luciferase, luminescence, 20 h; series mostly up to 46.1 µM. From the text:
NIH Molecular Libraries Probe Production Network [MLPCN] NIH Chemical Genomics Center [NCGC] MLPCN Grant: R03 DA026211-01 Assay Provider: Dan Littman, New York University Assay Overview: The retinoic acid-related orphan receptor (ROR) gamma is a transcription factor that has a central role in the differentiation of Th17 cells, a subset of T helper cells that secrete the inflammatory cytokines IL-17, IL-17F, and IL-22. Th17 cells have been implicated in graft versus host disease, autoimmune disease and asthma. ROR gamma is induced in naive T helper cells in the presence of TGF-beta combined with IL-6, IL-21, or IL-23, and thereafter directs the expression of the Th17 lineage cytokines. To identify nonspecific inhibitors, a Drosophila Schneider cell line was stably transfected with two vectors: a gene expressing a fusion of the Gal4 DNA binding domain and the transactivation domain of the viral transcription factor VP16, under the control of the metallothionine promoter and a Photinus luciferase reporter regulated by the Gal4 binding site enhancer, UAS. […] Small molecule inhibitors that inhibit components common to the RORgt and VP16 assays, such as the Gal4 DNA binding domain or the UAS luciferase reporter, will be active in both assays and thus scored as nonspecific.
Assay Protocol Summary: For screening, 600 cells in 4 uL/well were dispensed into white solid 1536-well plates (Grenier) using a solenoid-based dispenser. Following transfer of 23 nL compound or DMSO vehicle by a pin tool, the plates were incubated 1 hr at ambient temperature, and 1 uL/well copper sulfate (700 uM final concentration) was added. The plates were centrifuged 15 s at 1000 RPM and incubated 20 hr at ambient temperature. After addition of 1.5 uL Photinus luciferase detection reagent, the plates were incubated 10 min at ambient temperature and then read by an ViewLux (Perkin Elmer) to detect luminescence.
Background: The purpose of a counterscreen is to sort out artefacts and off-target activity.
With `COc1cc(OC)c(C2=NOC(C(=O)NCc3cccnc3)C2)cc1Cl` (stereo not given), the Potency entry is “inactive”. Consider `Cc1cc(-c2ccccc2)nc(N2CCC(C(=O)NCc3ccccc3Cl)CC2)n1`, for which the Potency result is “inactive”. Under `O=C(NC(=S)Nc1nc(-c2ccc(Br)cc2)cs1)c1cccnc1` stands “inactive”; under `S=c1[nH]nc(-c2ccc(Cl)cc2Cl)n1-c1ccc2c(c1)OCCO2`, “inactive”.

As for `COc1ccc(CNC(=O)COC(=O)C2CC3C=CC2C3)cc1` (stereo not given), the Potency entry was “inactive”. For `O=C(O)c1ccc(/C=N/n2cc(-c3ccccc3)[nH]c2=S)cc1` the value was “inactive”; for `C=CCn1c(SCC(=O)c2ccc(OC)cc2)nnc1-c1cc2cccc(OC)c2o1`, “inactive”; for `O=C(O)c1ccccc1SC1CC(=O)N(c2ccc3c(c2)OCO3)C1=O` (stereo not given), 19.9 µM (active).

For `CCOC(=O)c1sc(NC(=O)c2sc(C)nc2C)nc1C`, the Potency entry was “inactive”. Consider `c1ccc(-c2ncc3c(ccc4ccccc43)n2)cc1`, for which the Potency was 8.88 µM (active). On to `COc1ccc(OC)c(/C=C2\SC(=S)N(C(C(=O)O)c3ccccc3)C2=O)c1` (stereo not given), for which the Potency result is “inactive”.

In the case of `O=C(CN1CCCCCC1)Nc1ccc(S(=O)(=O)N2CCOCC2)cc1`, the Potency result was “inactive”. For `CN(C)S(=O)(=O)c1ccc(NC(=O)/C=C/c2ccccc2Cl)cc1` the value was “inactive”; for `O=C(COc1ccccc1Cl)NCCCN1CCOCC1`, “inactive”. For `CCOC(=O)[C@@H]1[C@H]2COc3ccc(Br)cc3[C@@H]2N2C(=O)N(c3ccccc3)C(=O)[C@@]12C` the value was “inactive”. In the case of `Cc1ccc(NC2=C(Cl)C(=O)OC2OC(=O)c2ccco2)cc1` (stereo not given), the Potency entry was “inactive”. For `COc1ccc(-c2c[n+]3c(n2-c2ccc(C)cc2)CCCCC3)cc1` the value was 3.53 µM (active); for `O=C(NC(=S)Nc1nc(-c2ccccc2)cs1)c1cccnc1`, “inactive”; for `Cn1nnnc1NCc1ccccc1F`, “inactive”. For `Cc1cc(C)nc(-n2nc(C)cc2NC(=O)CNC(C)c2ccccc2)n1` (stereo not given) the value was 19.9 µM (active).

As to `CCN1CCCc2cc(CN(CCN3CCOCC3)C(=S)Nc3ccccc3C)ccc21`, the Potency was 15.8 µM (active). For `NC(=O)/C=C/C(=O)Nc1ccc(Cl)cc1` the value was 8.88 µM (active). For `Cc1cc(NC(=S)NC(=O)/C=C/c2ccc(S(=O)(=O)N3CCOCC3)cc2)ccc1Br` the value was 11.2 µM (active); for `CN1CCN(C(=O)CCN2C(=O)/C(=C\c3ccccc3F)SC2=S)CC1`, “inactive”; for `CCN(CC)C1CC(=O)N(c2cccc(C)c2)C1=O` (stereo not given), 25 µM (active). As to `Oc1ccccc1-c1cc(-c2ccc3c(c2)OCCO3)n[nH]1`, the Potency is 19.9 µM (active).

With `CCN(CC(=O)Nc1ccc2c(c1)CCC2)Cc1nc2ccccc2c(=O)[nH]1`, the Potency was 15.8 µM (active). Under `COc1ccc(C(CNC(=S)NCc2ccccc2)N2CCCC2)cc1` (stereo not given) stands “inactive”; under `OCCNc1nc2ccccc2n1-c1ncnc2sc3c(c12)CCC3`, 15.8 µM (active). For `C=CCNc1nc(Nc2ccc([N+](=O)[O-])cc2)nc(N2CCCC2)n1` the value was 19.9 µM (active); for `COc1cc(C2c3cc4c(cc3C(OC3OC5COC(c6cccs6)OC5C(O)C3O)C3COC(=O)C23)OCO4)cc(OC)c1O` (stereo not given), 25 µM (active); for `COc1ccc(Cl)c(Cn2c(NCc3ccco3)nc3c2c(=O)n(C)c(=O)n3C)c1`, 1.99 µM (active).

Consider `COc1cccc(/C=C2\SC(=S)N(CCCC(=O)N3CCCC3)C2=O)c1`, for which the Potency entry was “inactive”.

On to `Cc1cc(C)nc(-n2nc(C)cc2NC(=O)c2ccc(F)cc2F)n1`, for which the Potency was 2.81 µM (active).

Turning to `Cc1cccc(NC(=O)c2cc3ccccc3o2)c1`, the Potency is 25 µM (active). For `Cc1sc2ncnc(Sc3nnc4sc5ccccc5n34)c2c1C` the value was “inactive”. Take `COC(=O)c1ccc(Oc2cc(C)nc(-n3nc(C)cc3C)n2)cc1`: the Potency is 7.91 µM (active). As to `O=C1c2ccccc2C(=O)c2c1ccc1c(=O)n(C3CCCCC3)[nH]c21`, the Potency entry is “inactive”. Under `CCOc1cc(C)c(S(=O)(=O)NC2CCCCC2)cc1C` stands “inactive”; under `COc1nc(N/N=C/c2cc3c(cc2Br)OCO3)nc(N2CCOCC2)n1`, “inactive”.
